Records with an inconclusive call do not appear. Entries that show only a call come without a potency. Active and inactive are the calls of the source. Calls follow the shape of the dose curve; as a rule, active = well fitted cell-killing curve with a large enough effect in the repeat runs; inconclusive = weak or mixed curves, or effect the other way; inactive = no such curve, though single readings can be large or run the other way.
Test: Caspase-3/7 induction in CHO-K1 cells by small molecules, qHTS cell viability counter screen (AID 1346979); also: nearly all actives have a fitted effect of over 35% in size
Conditions: CellTiter-Fluor fluorescence, 17 h; series mostly up to 92.4 µM
Excerpt: National Center for Advancing Translational Sciences [NCATS]
NIH Chemical Genomics Center [NCGC]
U.S. Environmental Protection Agency [EPA]
National Institutes of Environmental Health Sciences [NIEHS]
National Toxicology Program [NTP]
U.S. Food and Drug Administration [FDA]
Apoptosis is a process of programmed cell death and plays a central role in the development of multicellular organisms. It is a highly regulated process and induces cell death by activating caspases, which are the members of cysteine aspartic acid-specific protease (caspase) family. Caspases involved in apoptosis are classified by their mechanism of action as initiator caspases (caspase-2, -8, -9 and -10) and executioner caspases (caspase-3, -6, and -7). Inhibition of apoptosis results in number of cancers, autoimmune diseases, inflammatory diseases and viral infection. To identify small molecule compounds that induce apoptosis, a homogeneous, luminescent Caspase-Glo 3/7 assay was used. Wild type CHO-K1 cells were used to screen Tox21 libraries for identifying caspase-3/7 activity inducers. Also cytotoxicity of the compounds was tested in parallel by measuring the cell viability using CellTiter-Fluor assay system in the same wells.
Tox21 Assay Protocol Summary:
CHO-K1 cells were dispensed at 1,500 per well in 5uL of culture medium into white solid bottom 1536-well plates (Corning Life Sciences, Corning, NY) using a Multidrop Combi (Thermo Scientific, Waltham, MA) dispenser. The assay plates were incubated at 37 C and 5% CO2 for 5hr, and then 23nL of compounds dissolved in DMSO and positive control were transferred using a Pintool station (Wako, San Diego, CA). The assay plates were incubated at 37C and 5% CO2 for 17hr. For cytotoxicity read, after 16hr incubation at 37C, 1uL CellTiter-Fluor reagent (Promega Corporation, Madison, WI) was added to each well of the assay plates using Flying Reagent Dispenser (FRD, Aurora Discovery, San Diego, CA). After 1hr incubation at 37C and 5% CO2, the fluorescence signal was quantified using a ViewLux plate reader (PerkinElmer, Shelton, CT).
Potency is read from the fitted curve at half-maximal effect.

Row | SMILES | Potency
1 | CC(C)NCC(O)COc1ccc(CC(N)=O)cc1 (stereo not given) | inactive
2 | C=CC(=O)OCC(C)OCC(C)OCC(C)OC(=O)C=C (stereo not given) | 24.3 µM (active)
3 | Cc1ccccc1N=Nc1ccc(N=Nc2c(O)ccc3ccccc23)c(C)c1 | 13.3 µM (active)
4 | O=C1Nc2cc(Cl)ccc2Oc2ccccc21 | inactive
5 | CC(C)CCCC(C)CCO (stereo not given) | inactive
6 | c1ccc(CNCc2ccccc2)cc1 | inactive
7 | O=C(O)Cc1cc(I)c(Oc2ccc(O)c(I)c2)c(I)c1 | inactive
8 | CCCCCCOC(=O)CCC | inactive
9 | CN(C)CC/C=C1\c2ccccc2COc2ccccc21 | inactive
10 | CN1CCN(C2=Nc3ccccc3Sc3ccc(Cl)cc32)CC1 | inactive
11 | CC(C)(C)c1ccc(OCC2CO2)cc1 (stereo not given) | 55.6 µM (active)
12 | Nc1ccc(C(=O)N2CC3CC(CN(Cc4ccccc4)C3)C2)cc1 | inactive
13 | CNS(=O)(=O)Cc1ccc2[nH]cc(CCN(C)C)c2c1 | inactive
14 | COc1ccc(C(C)=O)cc1 | inactive
15 | CC1CCc2cc(F)cc3c(=O)c(C(=O)O)cn1c23 (stereo not given) | inactive
16 | CCCCCCCCCCCCCCCC(=O)OC/C=C(C)/C=C/C=C(C)/C=C/C1=C(C)CCCC1(C)C | inactive
17 | Cn1c(=O)c2c(ncn2CC(O)CO)n(C)c1=O (stereo not given) | inactive
18 | Cc1cc(O)ccc1N | 61.4 µM (active)
19 | CCCCCCCCCCCCCCC1CO1 (stereo not given) | inactive
20 | O=C(O)[C@@H]1[C@H]2C[C@H]3c4[nH]c5ccccc5c4CCN3C[C@@H]2CC[C@@H]1O | inactive

Row | SMILES | Potency
21 | CCCC(=O)OCC | inactive
22 | CCCCCOC(=O)COc1cc(N2C(=O)C3=C(CCCC3)C2=O)c(F)cc1Cl | inactive
23 | C=CC(C)(CCC=C(C)C)OC(=O)c1ccccc1 (stereo not given) | inactive
24 | O=C1[C@H](CC[C@H](O)c2ccc(F)cc2)[C@@H](c2ccc(O)cc2)N1c1ccc(F)cc1 | 29.8 µM (active)
25 | CC(=O)SCc1ccco1 | inactive
26 | C1CCC2OC2C1 (stereo not given) | inactive
27 | CCCCOC(O)CC (stereo not given) | inactive
28 | NC(N)=N/N=C/c1c(Cl)cccc1Cl | 29.8 µM (active)
29 | Cc1cc(NC(=O)C(=O)O)cc(C)c1Oc1ccc(O)c2c1CCC2 | inactive
30 | CC(=O)c1c(C)c([N+](=O)[O-])c(C(C)(C)C)c([N+](=O)[O-])c1C | inactive
31 | Cn1c(N)nc2nc[nH]c2c1=O | inactive
32 | CCCCCCCCCC(=O)OCC | inactive
33 | O=C(O)C(c1ccc(Cl)cc1)c1ccc(Cl)cc1 | inactive
34 | O=C(c1ccccc1)c1ccc2n1CCC2C(=O)O (stereo not given) | inactive
35 | Cc1c(Cn2ccnc2)c2ccccc2n1CCC(=O)O | inactive
36 | NCCCN(CCO)CCO | inactive
37 | CC(C)(C)c1cc(O)c(C(C)(C)C)cc1O | 61.1 µM (active)
38 | N=C(N=C(N)N)N1CCOCC1 | inactive
39 | CC(C)c1ccccc1C(C)C | inactive
40 | CC(=O)NCCCS(=O)(=O)O | inactive

Source: PubChem BioAssay (Tox21)
